# High-throughput results as filed in PubChem.
# Most compounds without a hit are left out; they make up all but 3.2% or so of the library.
# LGR2 antag = inhibitors of bursicon-induced Drosophila LGR2 receptor cAMP signaling | HEK293 LGR2, CRE-luciferase, bursicon-stimulated, 4 h | inhibition, % at 9.99 µM | 0.35% of 380,000 active | AID 720647;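 active = drop in luminescence signal, shown as inhibition above about 50% in the replicate tests, limit read from the data, passing the limit was not always enough; inconclusive = probably only some replicates passing the limit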;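 also: agonist challenge used bursicon conditioned medium at about half maximal strength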
# PAX8 reporter = lowers PAX8-driven luciferase in RMG-I cells; inhibition, % at 12.6 µM; 1.2% of 360,000 active; RMG-I TPO-luciferase reporter, SteadyGlo, 24 h;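 active = mean replicate inhibition at least 60% with every replicate also reaching 60%; inconclusive = only one of the two criteria is met; inactive = mean below 60% and not all replicates reaching 60%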;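 also: luciferase light reporting Pax8 driven TPO promoter activity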
# TROY signal inh = inhibitors of TROY-dependent NF-kB signaling; Q293 LMP1-TROYcd NF-kB luciferase reporter, 4 h; 0.98% of 360,000 active; inhibition, % at 10 µM;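 active = compounds whose plate-normalised and pattern-corrected inhibition of the luciferase reporter signal at the single screening dose is 50% or more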
# EWS-Fli inh = blocks EWS/Fli oncoprotein-driven transcription; A673 NR0B1-luciferase reporter, viability-normalised; inhibition, % at 12.6 µM; 0.67% of 350,000 active; AID 651661;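 active = mean inhibition of at least 50% after viability correction, with every replicate also passing that limit; inconclusive = mean reaches 50% but only one of two replicates passes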;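 also: firefly luciferase signal divided by Alamar Blue viability fluorescence both relative to DMSO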
# TWEAK-Fn14 inh = inhibitors of TWEAK-Fn14 interaction signaling; AID 1159606; TWEAK-stimulated Fn14 reporter cells, luciferase luminescence, 8 h; 2% of 360,000 active; inhibition, % at 10 µM; in the data active = inhibition above about 50%
# EBV LMP1 NFkB = inhibitors of Epstein-Barr LMP1-induced NF-kappaB reporter | LMP1-induced NF-kappaB luciferase reporter cells, luminescence | 0.69% of 350,000 active | AID 504558 | inhibition, % at 12.5 µM; in the data active = inhibition above about 41%; inconclusive = no clear call, values can overlap the other calls
# Hits are given with their value; . = inactive; ? = inconclusive; / = no result shown.
SMILES,LGR2 antag,PAX8 reporter,TROY signal inh,EWS-Fli inh,TWEAK-Fn14 inh,EBV LMP1 NFkB
CN(C)c1nc2c(N)ncnc2n1C1OC(CO)C(O)C1O (stereo not drawn),.,.,.,.,.,.
C=CCOC(=O)Nc1snnc1C,.,/,.,/,.,.
Cc1ccc(CNC(=O)C2CCN(S(=O)(=O)c3c(C)noc3/C=C/c3ccco3)CC2)cc1,.,83,.,.,.,83
O=S(=O)(c1ccccc1)N1CC2(C1)[C@H](c1ccccc1)[C@@H](CO)N2CC1CCOCC1,.,/,/,.,/,/
O=C(C[C@@H]1CC[C@H]2[C@@H](COC[C@@H](O)CN2Cc2cccc(C(F)(F)F)c2)O1)NCc1ccc(F)cc1,.,98,/,.,/,/
O=C1/C(=C/c2ccc(F)cc2)SC(=S)N1CC(=O)N1CCCCC1c1cccnc1 (stereo not drawn),.,70,.,.,.,.
Cc1cc(NC(=O)c2ccc3c(c2)OCCO3)ccc1NC(=O)c1cc2ccccc2o1,?,.,.,.,.,.
COc1cccc(NC(=O)Nc2nc(SC)ns2)c1,.,.,.,.,56.1,.
COc1ccccc1C#Cc1ccc([C@@H]2[C@@H](C#N)N(C(=O)C3CCCCC3)[C@H]2CO)cc1,/,88.7,/,.,/,/
O=C(c1ccc2c(c1)OCO2)N1CCN(c2ccc(C(F)(F)F)cn2)CC1,.,132,.,.,.,.
CCOC(=O)c1c(NC(=O)CSc2nc3ccccc3o2)sc(C(C)=O)c1C,.,.,.,/,68.6,.
Fc1cccc(Cl)c1/C=C/c1cnc2ccccc2n1,91,.,.,82,.,.
O=C(Nc1nc(-c2ccccc2)cs1)c1ccc(N2CCOCC2)c([N+](=O)[O-])c1,/,/,83,/,106,.
Nc1ccc(-c2nc3ccc([N+](=O)[O-])cc3[nH]2)cc1,.,.,.,.,.,.
CCOc1cc(/C=N/Nc2cccc(C(=O)O)c2)ccc1OC(=O)c1ccccc1,64,67,.,.,.,59
Cc1ccc(NC(=O)c2nc[nH]c2C(=O)NCCCCCCNC(=O)c2[nH]cnc2C(=O)Nc2ccc(C)cc2)cc1,.,.,.,.,.,.
O=C(C[C@H]1CC[C@H]2[C@@H](COC[C@@H](O)CN2Cc2ccc(Oc3ccccc3)cc2)O1)N1CCc2ccccc2C1,/,104.9,/,.,/,/
O=C(NCc1ccc(F)cc1)[C@@H]1[C@@H](CO)[C@@H]2Cn3c(cccc3=O)[C@H]1N2CC1CC1,.,/,/,.,/,/
O=[N+]([O-])c1ccc(Sc2ncccn2)c([N+](=O)[O-])c1,/,.,.,.,54.4,.
CC(C)OC(=O)N(C)C[C@H]1OCc2ccccc2-c2c(n(C)c3ccccc23)C(=O)N([C@@H](C)CO)C[C@@H]1C,.,/,/,.,/,/
COc1ccc(-c2ccc(C3[C@@H]4CN(Cc5cccc(OC)c5)C[C@H]3N4)cc2)cc1 (stereo partly drawn),.,.,/,.,/,/
N#C/C(=C\c1cccn1-c1ccccc1)C(=O)NC1CCCCC1,/,.,.,62,.,.
COc1ccc(-c2ccc3c(c2)O[C@@H](CN(C)Cc2cccnc2)[C@H](C)CN([C@@H](C)CO)S3(=O)=O)cc1,.,/,/,.,/,/
COc1cccc(-c2cn(CC[C@@H]3CC[C@H](NS(=O)(=O)Cc4ccccc4)[C@H](CO)O3)nn2)c1,.,.,/,.,/,/
CN(C)C(=O)c1cccc(-c2ccc([C@H]3[C@H]4CN(CC5CCOCC5)CCCCN4[C@H]3CO)cc2)c1,.,.,/,.,/,/
SMILES,LGR2 antag,PAX8 reporter,TROY signal inh,EWS-Fli inh,TWEAK-Fn14 inh,EBV LMP1 NFkB
CC1C(=O)N(Cc2cn(CCC3OCCCO3)nn2)CCS(=O)(=O)N1Cc1ccc(-c2ccc(Cl)c(Cl)c2)cc1 (stereo not drawn),.,.,.,.,71,.
CCc1nc(SCC(=O)c2ccc3c(c2)OCCO3)c2ccccc2n1,/,.,.,/,.,40.5
Cc1noc(C)c1S(=O)(=O)Nc1ccc2c(c1)C(=O)N([C@H](C)CO)C[C@H](C)[C@H](CN(C)C(=O)Nc1ccc3c(c1)OCO3)O2,.,/,/,.,/,/
C[C@H]1CN([C@@H](C)CO)C(=O)c2cccc(NC(=O)NC3CCCCC3)c2O[C@@H]1CN(C)S(=O)(=O)c1ccc(Cl)cc1,.,.,/,.,/,/
CC(C)C#Cc1cnc2c(c1)C(=O)N([C@H](C)CO)C[C@H](C)[C@H](CN(C)C(=O)c1ccc3c(c1)OCO3)O2,.,/,/,.,/,/
O=C(O)CCCN1C(=O)/C(=C\C(Cl)=C\c2ccccc2)SC1=S,.,115,.,?,102,.
COc1ccc(NC(=O)Cn2ncc(Cl)c(Cl)c2=O)cc1S(=O)(=O)N1CCOCC1,.,83.5,.,.,73.6,.
COc1ccccc1NC(=O)Nc1ccc2c(c1)C(=O)N(C)C[C@@H](OC)[C@@H](C)CN(C)[C@@H](C)CO2,.,.,/,.,/,/
COc1ccc(C)cc1S(=O)(=O)Nc1cccc(-c2cn3cccnc3n2)c1,.,.,.,/,.,.
